SMILES strings stand for the structures. Records with an inconclusive call do not appear. Active and inactive are the calls of the source. Calls come from the whole dose curve; as a rule, active = well fitted inhibition curve with a large enough effect; inconclusive = small, poorly fitted or top-dose-only effect; inactive = flat fitted curve, though single readings scatter.

Chain of Luciferin 4-monooxygenase (Photinus pyralis) (P08659 whole entry, looked up): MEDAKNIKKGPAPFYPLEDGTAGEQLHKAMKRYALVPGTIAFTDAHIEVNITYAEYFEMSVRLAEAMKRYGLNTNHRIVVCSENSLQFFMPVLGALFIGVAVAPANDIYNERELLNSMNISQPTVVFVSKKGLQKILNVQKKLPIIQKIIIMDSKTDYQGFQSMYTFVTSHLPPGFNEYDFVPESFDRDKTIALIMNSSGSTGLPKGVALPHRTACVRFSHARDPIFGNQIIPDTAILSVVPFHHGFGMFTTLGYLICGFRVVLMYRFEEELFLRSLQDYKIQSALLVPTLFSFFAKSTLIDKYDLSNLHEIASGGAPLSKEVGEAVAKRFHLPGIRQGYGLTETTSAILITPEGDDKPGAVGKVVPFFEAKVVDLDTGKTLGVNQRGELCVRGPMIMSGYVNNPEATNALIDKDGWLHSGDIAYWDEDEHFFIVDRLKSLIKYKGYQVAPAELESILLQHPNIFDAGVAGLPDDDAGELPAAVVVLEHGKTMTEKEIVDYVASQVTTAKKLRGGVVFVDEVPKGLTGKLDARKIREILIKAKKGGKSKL

This test addresses Luciferin 4-monooxygenase (Photinus pyralis) (UniProt P08659). Kind of test: FLuc inhibitory activity for the follow-up compounds in a biochemical assay with 1mM D-luciferin. Conditions: purified FLuc, luminescence; series mostly up to 57.5 µM. The text has this: NCGC Assay Overview: Firefly (Photinus pyralis) luciferase is one of the most commonly used transcriptional reporters. It is considered one of the more dynamically responsive reporters - that is, responsive to changes in reporter transcription - as it requires no post-translational modifications and is enzymatically active directly after protein synthesis (Wood, 1998). With no endogenous expression in mammalian cells and without the requirement of external excitation, it offers very little background signal, thus generally providing excellent signal to background for most assays. Previous profiling work to determine the prevalence of compounds that affect FLuc enzymatic activity (PubChem AID 411) identified that ~3% of the MLSMR library (then at ~72K) inhibited FLuc. […] Of the compounds identified in this profile that inhibited FLuc, 151 compounds were selected for further analysis, in an effort to better understand their mode of inhibiting FLuc. The assay described here was to determine the activity of the compounds in a FLuc assay that contained a KM concentration of ATP and a high concentration (1mM) of D-luciferin.
NCGC Assay Protocol Summary: Reagents: 50mM Tris acetate, pH 7.5; 10mM Mg acetate; 1mM D-luciferin (Sigma #L9504); 10uM ATP; 0.01% Tween-20; 0.05% BSA; 10nM P. pyralis luciferase (Sigma #L9506) Control compounds used were two known firefly luciferase inhibitors (3-(5-(3-chlorophenyl)-1,2,4-oxadiazol-3-yl)benzoic acid and 5-(2-fluorophenyl)-3-phenyl-1,2,4-oxadiazole), and DMSO. Three microliters containing firefly luciferase substrates in buffer (final concentrations: 50mM Tris acetate, pH 7.5, 10mM Mg acetate, 0.01% Tween-20, 0.05% BSA, 1mM D-luciferin, 10uM ATP) are dispensed into each well of a Greiner white, solid-bottom 1536-well format plate using a flying reagent dispenser (FRD). These assay plates were then treated with 23nL of compound or DMSO using a Kalypsys pin tool, which allows for delivery of a 12-point intraplate titration of each compound to the assay plate (quantitative HTS), with a final compound concentrations ranging from approximately ~60uM to 0.3nM. One microliter of firefly luciferase in […] Tris-acetate buffer was then delivered by FRD to each well for a final enzyme concentration of 10nM. Luciferase activity was then measured using a ViewLux CCD imager (PerkinElmer), with an average exposure time of 2-30 seconds (2X binning, medium/high gain).
In the case of `Cc1c(NC(=O)C(C)(C)C)cccc1-c1nc2ccccc2s1`, the Potency was 10.3 µM (active).

As to `Nc1cccc(-c2nc3ccc(N)cc3s2)c1`, the Potency is 2.59 µM (active).

In the case of `O=C(Cc1ccccc1)Nc1ccc(C(=O)Nc2ccccc2C(=O)O)cc1`, the Potency was 20.6 µM (active).

`Cc1ccc(S(=O)(=O)N2CCN(C(=O)c3ccccc3-c3nc4ccccc4s3)CC2)c(C)c1`: the Potency entry is “inactive”.

For the compound `O=C(Nc1ccccc1C(=O)O)c1cccc(NC(=O)c2ccccc2Cl)c1`, the Potency was 36.6 µM (active).

As for `O=C(Nc1ccccc1C(=O)O)c1ccc(NC(=O)C2CCCO2)cc1` (stereo not drawn), the Potency was 20.6 µM (active).

Regarding `CN=c1scc(-c2ccccc2F)n1/N=C/c1ccc[nH]1`, the Potency was 0.0819 µM (active).

With `CC(=O)Oc1ccc(C(=O)Nc2ccccc2C(=O)Nc2ccc(C(=O)O)cc2)cc1`, the Potency is 18.3 µM (active).

Regarding `CCOc1ccc2nc(NC(=O)Cc3cccs3)sc2c1`, the Potency is 18.3 µM (active).

As to `COc1ccc(-c2nc3ccccc3s2)cc1NC(=O)c1ccc(F)cc1`, the Potency result is “inactive”.

For the compound `Cc1ccc(C(=O)Nc2ccccc2C(=O)O)cc1S(=O)(=O)N1CCCCCC1`, the Potency was 5.17 µM (active).

In the case of `CC(C)(C)NC(=O)c1ccccc1-c1nc2ccccc2s1`, the Potency result is “inactive”.

As to `Cc1cccc(C(=O)Nc2ccc(-c3nc4ccccc4s3)cc2Cl)c1`, the Potency result is “inactive”.

`O=C(Nc1ccccc1C(=O)O)c1ccc(NC(=O)C2CCCCC2)cc1`: the Potency was 16.3 µM (active).

For `CCOc1ccc2nc(NC(=O)c3ccccc3)sc2c1`, the Potency was 1.46 µM (active).

As to `COc1ccc2nc(NC(=O)c3ccc(S(=O)(=O)N4CCCC(C)C4)cc3)sc2c1` (stereo not drawn), the Potency entry is “inactive”.

Consider `Nc1ccc(-c2nc3ccc(N)cc3s2)cc1`, for which the Potency was 1.83 µM (active).

For the compound `COc1ccc2nc(NC(=O)c3ccco3)sc2c1`, the Potency is 3.26 µM (active).

In the case of `Cc1ccc(C(=O)Nc2cccc(C(=O)O)c2)cc1S(=O)(=O)N1CCOCC1`, the Potency was 16.3 µM (active).

Turning to `Cc1c(NS(C)(=O)=O)cccc1-c1nc2ccccc2s1`, the Potency was 16.3 µM (active).

Regarding `c1ccc2sc(-c3ccc4c(c3)OCO4)nc2c1`, the Potency is 1.3 µM (active).

Take `COc1ccc2nc(NC(=O)c3ccc(NS(=O)(=O)c4cccs4)cc3)sc2c1`: the Potency is 18.3 µM (active).

With `CCOc1ccc(C(=O)Nc2ccccc2C(=O)O)cc1`, the Potency is 3.66 µM (active).

For `O=C(Nc1cccc(-c2nc3ccccc3s2)c1)c1cc(-n2cnnc2)ccc1Cl`, the Potency is 8.19 µM (active).

On to `Cc1ccc2nc(-c3ccc(N)cc3)sc2c1`, for which the Potency is 0.517 µM (active).

In the case of `Cc1ccc(C(=O)Nc2cccc(C(=O)O)c2)cc1`, the Potency was 4.11 µM (active).

For `COc1ccc2nc(NC(=O)C3CCN(S(=O)(=O)c4cccnc4)CC3)sc2c1`, the Potency entry was “inactive”.

Turning to `COc1ccc2nc(NC(=O)c3cnccn3)sc2c1`, the Potency was 6.51 µM (active).

As to `Cc1ccc(NS(=O)(=O)c2ccc(Cl)c(C(=O)Nc3cccc(C(=O)O)c3)c2)cc1`, the Potency result was “inactive”.

Regarding `COc1ccc(C(=O)Nc2ccccc2C(=O)Nc2ccc(C(=O)O)cc2)cc1`, the Potency was 8.19 µM (active).

For the compound `O=C(O)c1cccc(NC(=O)c2cccc(S(=O)(=O)Nc3cccc(F)c3)c2)c1`, the Potency result was “inactive”.

On to `Cc1ccc(C(=O)Nc2ccc(C(=O)O)cc2)cc1S(=O)(=O)NCc1ccccc1`, for which the Potency result was “inactive”.

Turning to `O=C(Nc1ccccc1C(=O)O)c1cccc(NC(=O)c2ccco2)c1`, the Potency is 20.6 µM (active).

Regarding `CC(C)CC(=O)Nc1cccc(C(=O)Nc2ccccc2C(=O)O)c1`, the Potency is 23.1 µM (active).

Regarding `COc1ccc(C(=O)Nc2ccccc2C(=O)Nc2ccccc2C(=O)O)cc1`, the Potency was 1.63 µM (active).

In the case of `CC(C)(C)C(=O)Nc1ccc(-c2nc3ccccc3s2)cc1`, the Potency is 0.0411 µM (active).

In the case of `COc1ccc(C(=O)Nc2ccccc2C(=O)N/N=C/c2ccc(O)c(OC)c2)cc1`, the Potency is 0.0103 µM (active).

On to `Cc1ccc(C(=O)Nc2cccc(C(=O)O)c2)cc1S(=O)(=O)N1CCCC1`, for which the Potency is 4.61 µM (active).

The record behind these values is PubChem BioAssay AID602365 (National Center for Advancing Translational Sciences (NCATS), 2012).
